{"source": "PubChem BioAssay (NCI)", "note": "The panel holds about 83,000 compounds, 20% with a hit somewhere; the sample as a whole holds those more often.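 A percent growth of 40 corresponds to 60% growth inhibition; 0 means no net growth; -100 means all cells died. Active threshold: below 10.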 The source made the active and inactive calls.", "data": [{"tested_on": "MDA-MB-468 breast", "test": "NCI-60 one-dose screen, 48 h (100 = growth as untreated, 0 = no growth, -100 = all killed)", "details": "10 µM unless noted", "values": [{"smiles": "Cc1ccc(Nc2ccc(Nc3ccc(C)cc3)c3c2C(=O)c2cccc(O)c2C3=O)cc1", "growth": "83.3% (inactive)"}, {"smiles": "C[C@@H]1[C@H]2[C@H](C=C3[C@@H]4CC[C@H]5Cc6nc7c(nc6C[C@]5(C)[C@H]4C[C@@H](O)[C@@]32C)C[C@@H]2CC[C@H]3C4=C[C@@H]5O[C@@]6(CC[C@](C)(CO)O6)[C@@H](C)[C@@]5(O)[C@@]4(C)[C@H](O)C[C@@H]3[C@@]2(C)C7)O[C@]12CCC(C)(C)O2", "growth": "11.8% (inactive)"}, {"smiles": "C[C@H](NC(=O)c1c(N)nn2cccnc12)c1cc2cccc(C#Cc3cnn(C)c3)c2c(=O)n1-c1ccccc1", "growth": "-21.2% (active)"}, {"smiles": "CCOC(=O)/C=C1\\S/C(=N\\Nc2cc(=O)[nH]c3ccc(OC)cc23)N(c2ccccc2)C1=O", "growth": "101% (inactive)"}, {"smiles": "CCCCOc1ccc(NC(=O)n2nc(N=NN(C)C)c3ccc(Cl)cc32)cc1", "growth": "97.9% (inactive)"}, {"smiles": "CC(=O)n1c(/C(C#N)=C/c2ccc(N(C)C)cc2)cc2ccccc21", "growth": "14.2% (inactive)"}, {"smiles": "CCOC(=O)CC/C(C)=N\\Nc1ccc([N+](=O)[O-])cc1", "growth": "83.2% (inactive)"}, {"smiles": "COC(=O)c1cc([N+](=O)[O-])cc([N+](=O)[O-])c1Cl", "growth": "-7.42% (active)"}, {"smiles": "O=C(N/N=C\\c1ccc(Cl)cc1)c1ccc2nc(-c3ccc(Br)cc3)[nH]c2c1", "growth": "-34.9% (active)"}, {"smiles": "CNC(=O)NN", "growth": "107% (inactive)"}, {"smiles": "COc1ccc2[nH]cc(-c3nc(-c4cn(C)c5c(Cl)nccc45)cs3)c2c1", "growth": "18.1% (inactive)"}, {"smiles": "COc1ccccc1/C=C/C=N/NC1=NC2C(S1)N(C)C(=O)N2c1ccccc1", "note": "(configuration not stated)", "growth": "38.5% (inactive)"}]}]}
